Results on 22 molecules are retold here after PubChem BioAssay (NCATS).

The test system of one assay is MCC-13. Put plainly: qHTS assay to identify novel small-molecules to repurpose for Merkel cell carcinoma treatment (AID 1296009). Also: nearly all actives have a fitted effect of over 60% in size. Also: potency is read from the fitted curve at half-maximal effect. Conditions: MCC and control cell lines, CellTiter-Glo viability, 72 h; series mostly up to 46 µM. The procedure, abridged:
(§1)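 Viability readout: ATP luminescence (CellTiter-Glo) after 72 hr drug exposure at 37 degree celsius. Dose-response format was 8 points for NPC and 11 points for MIPE; data normalized to in-plate controls.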

Another assay relates to MCC-26. Described as above. Conditions: MCC and control cell lines, CellTiter-Glo viability, 72 h; series mostly up to 46 µM. The procedure, abridged: as §1
Background: ATP-based viability assays read luminescence as a measure of living cells.

The next assay relates to MKL-1. The description is as above. Particulars: MCC and control cell lines, CellTiter-Glo viability, 72 h; series mostly up to 46 µM. The procedure, abridged:
as §1

A further assay concerns MKL-2. The description is as above. Conditions: MCC and control cell lines, CellTiter-Glo viability, 72 h; series mostly up to 46 µM. The procedure, abridged:
as §1

The test system of another assay is NIH3T3. The description is as above. Conditions: MCC and control cell lines, CellTiter-Glo viability, 72 h; at 44.8 µM (top of the series) unless noted. The procedure, abridged:
as §1

For a further assay, the system named is UISO. Described as above. Conditions: MCC and control cell lines, CellTiter-Glo viability, 72 h; series mostly up to 46 µM. The procedure, abridged: as §1
A further assay relates to WaGa. The assay is described as above. Particulars: MCC and control cell lines, CellTiter-Glo viability, 72 h; series mostly up to 46 µM. The procedure, abridged:
as §1

Another assay relates to C33A. The experiment in a line: Primary qHTS to identify gynecologic anti-cancer compounds using libraries of approved drugs and bioactive compounds (AID 1345084). Also: nearly all actives have a fitted effect of over 55% in size. Conditions: Gynecologic cancer cell panel viability, ATPlite luminescence, 48 h; series mostly up to 57.5 µM. The procedure, abridged:
(§2)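 48 h compound exposure at 37 C, 5% CO2; five-point qHTS. ATPlite luminescence readout of cell ATP.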

A further assay deals with CAOV3. Described as above. Particulars: Gynecologic cancer cell panel viability, ATPlite luminescence, 48 h; series mostly up to 57.5 µM. The procedure, abridged:
as §2

The next assay concerns CASKI. Described as above. Particulars: Gynecologic cancer cell panel viability, ATPlite luminescence, 48 h; series mostly up to 57.5 µM. The procedure, abridged:
as §2

Results filed as inconclusive are left out. Some compounds were tested as several samples or in several runs, with calls that do not always agree. The source made the active and inactive calls. Calls follow the shape of the dose curve; as a rule, active = well fitted curve in the direction sought with a large enough effect; inconclusive = small, poorly fitted or top-dose-only effect, or another doubt; inactive = no such curve, though single readings can be large; an effect the other way counts as inactive or inconclusive.

Regarding `O=c1[nH]c2ccccc2n1CCCN1CCC(n2c(=O)[nH]c3cc(Cl)ccc32)CC1`, the Potency entry in the assay on MCC-13, in the assay with MCC-26, in the assay on MKL-1, with MKL-2, in the assay with UISO and in the assay with WaGa was “inactive” in each case. In addition, the Potency entry with C33A, in the assay with CAOV3 and in the assay on CASKI was “inactive” each time. Also, the outcome with NIH3T3 was inactive.
Turning to `CCCN1CCC[C@@H]2Cc3[nH]ncc3C[C@H]21`, the Potency result in the assay on MCC-13, in the assay on MCC-26, with MKL-1, in the assay with MKL-2, with UISO and with WaGa was “inactive” in each case. Also, the Potency entry in the assay on C33A, in the assay with CAOV3 and with CASKI was “inactive” in each case. The molecule was called inactive with NIH3T3.
As for `Clc1cccc(N2CCNCC2)c1`, the Potency entry in the assay on MCC-13, in the assay with MCC-26, in the assay with MKL-1, with MKL-2, in the assay on UISO and with WaGa was “inactive” in each case. Moreover, the Potency entry in the assay on C33A, in the assay on CAOV3 and in the assay with CASKI was “inactive” in each case. Also, the result with NIH3T3 was inactive.
`CC(C)=CC1C(C(=O)OCc2cccc(Oc3ccccc3)c2)C1(C)C` (stereo not drawn): the Potency result in the assay on MCC-13, in the assay with MCC-26, with MKL-1, with MKL-2, in the assay on UISO and with WaGa was “inactive” in each case. The Potency result with C33A, in the assay with CAOV3 and in the assay with CASKI was “inactive” each time. Also, the molecule was called inactive in the assay on NIH3T3.
For `CN1C(=S)CN=C(c2ccccc2)c2cc(Cl)ccc21`, the Potency entry in the assay on MCC-13, in the assay with MCC-26, with MKL-1, in the assay on MKL-2, with UISO and with WaGa was “inactive” in each case. Further, the Potency entry with C33A, with CAOV3 and in the assay on CASKI was “inactive” throughout. Moreover, the molecule was called inactive with NIH3T3.
Turning to `Cc1cccc(C)c1NC(=O)CN1CCCC1=O`, the Potency entry in the assay with MCC-13, with MCC-26, with MKL-1, in the assay with MKL-2, in the assay with UISO and with WaGa was “inactive” each time. Moreover, the Potency entry in the assay with C33A, with CAOV3 and with CASKI was “inactive” each time.
For the molecule `CCCC1CCCCN1` (stereo not drawn), the Potency result with MCC-13, in the assay on MCC-26, in the assay on MKL-1, with MKL-2, in the assay with UISO and in the assay on WaGa was “inactive” throughout. In addition, the Potency entry in the assay on C33A, in the assay with CAOV3 and in the assay on CASKI was “inactive” each time. For the same molecule, in the assay on NIH3T3, the call was inactive.
On to `CN(C)CCN(C)CCc1ccc(Cl)c(Cl)c1`, for which the Potency entry in the assay with MCC-13, in the assay on MCC-26, with MKL-1, in the assay with MKL-2, with UISO and in the assay with WaGa was “inactive” throughout.
For the molecule `CC1=C2C[C@@H]3[C@@H](CC=C4C[C@@H](O)CC[C@@]43C)[C@@H]2CC[C@]12O[C@H]1C[C@H](C)CN[C@H]1[C@H]2C`, the Potency entry with MCC-13, in the assay on MCC-26, in the assay on MKL-1, in the assay on MKL-2, with UISO and in the assay on WaGa was “inactive” throughout.
On to `N[C@@H](Cc1ccc(Oc2cc(I)c(O)c(I)c2)c(I)c1)C(=O)O`, for which the Potency result with MCC-13, in the assay with MCC-26, in the assay with MKL-1, in the assay with MKL-2, in the assay on UISO and in the assay with WaGa was “inactive” in each case. Also, the Potency result in the assay on C33A, in the assay with CAOV3 and in the assay on CASKI was “inactive” in each case.
In the case of `C#CCN(C)[C@H](C)Cc1ccccc1`, the Potency result in the assay with MCC-13, in the assay on MCC-26, with MKL-1, in the assay with MKL-2, with UISO and with WaGa was “inactive” in each case. The Potency result in the assay with C33A, with CAOV3 and in the assay with CASKI was “inactive” in each case. The molecule was classed as inactive in the assay with NIH3T3.
Turning to `CC1OC(C)OC(C)O1` (stereo not drawn), the Potency entry with MCC-13, in the assay with MCC-26, in the assay with MKL-1, with MKL-2, in the assay on UISO and in the assay with WaGa was “inactive” in each case. For the same molecule, the Potency result in the assay with C33A, with CAOV3 and with CASKI was “inactive” throughout. In addition, in the assay with NIH3T3, the molecule was classed as inactive.
Regarding `Cc1ccc2c(c1)C1CN(C)CCC1N2` (stereo not drawn), the Potency result in the assay with MCC-13, in the assay with MCC-26, with MKL-1, with MKL-2, with UISO and in the assay with WaGa was “inactive” each time. The Potency result in the assay on C33A, in the assay with CAOV3 and with CASKI was “inactive” in each case. Further, the outcome with NIH3T3 is “inactive [at 17.4 µM]”.
With `Cc1cc(SCc2sc(-c3ccc(C(F)(F)F)c(F)c3)nc2C)ccc1OCC(=O)O`, the Potency entry in the assay on MCC-13, in the assay with MCC-26, with MKL-1, in the assay on MKL-2, in the assay on UISO and with WaGa was “inactive” each time. The Potency entry in the assay on C33A, in the assay on CAOV3 and in the assay on CASKI was “inactive” throughout. Also, the molecule was classed as inactive in the assay with NIH3T3.
As to `CCC(C(N)=O)N1CCCC1=O` (stereo not drawn), the Potency entry with MCC-13, with MCC-26, with MKL-1, in the assay with MKL-2, in the assay on UISO and in the assay on WaGa was “inactive” throughout. The Potency result in the assay on C33A, with CAOV3 and with CASKI was “inactive” throughout. Besides, the molecule was called inactive in the assay on NIH3T3.
`CC(=O)[C@H]1CC[C@H]2[C@@H]3CC[C@H]4C[C@H](O)CC[C@]4(C)[C@H]3C(=O)C[C@]12C`: the Potency result with MCC-13, in the assay with MKL-1, in the assay on MKL-2, in the assay on UISO, in the assay on WaGa and in the assay with C33A was “inactive” in each case. In addition, the Potency entry in the assay with CAOV3 and in the assay on CASKI was “inactive” each time. In addition, in the assay on NIH3T3, the call was inactive.
For the molecule `C[C@]12CC[C@H]3[C@@H](CCC4=CC(=O)CC[C@@H]43)[C@@H]1CC[C@@H]2OC(=O)CCc1ccccc1`, the Potency result in the assay on MCC-13, with MCC-26, in the assay with MKL-1, in the assay on MKL-2, with UISO and with WaGa was “inactive” each time. Moreover, the Potency entry with C33A, with CAOV3 and in the assay on CASKI was “inactive” each time.
With `CCC(=O)C(CC(C)N(C)C)(c1ccccc1)c1ccccc1` (stereo not drawn), the Potency result with MCC-13, with MCC-26 and in the assay with C33A was “inactive” each time.
For the molecule `O=C(NC(O)C(Cl)(Cl)Cl)NC(O)C(Cl)(Cl)Cl` (stereo not drawn), the Potency entry in the assay on MCC-13, in the assay on MKL-1, with MKL-2, in the assay on UISO, in the assay on WaGa and in the assay on C33A was “inactive” in each case. Moreover, the Potency entry with CAOV3 and in the assay with CASKI was “inactive” each time. Besides, the result in the assay on NIH3T3 was inactive.
Consider `Clc1ccc(COC(Cn2ccnc2)c2ccc(Cl)cc2Cl)cc1` (stereo not drawn), for which the Potency entry with MCC-13 and in the assay with WaGa was “inactive” throughout. Also, the Potency with MCC-26 is 21.1 µM (active) and inactive; with MKL-1 it was 23.7 µM (active) and inactive; with UISO it was 15 µM (active).
As for `COC[C@H]1OC(=O)c2coc3c2[C@@]1(C)C1=C(C3=O)C2CCC(=O)[C@@]2(C)C[C@H]1OC(C)=O` (stereo partly drawn), the Potency result in the assay on MCC-13, with MCC-26, in the assay on UISO, with C33A, in the assay with CAOV3 and with CASKI was “inactive” throughout. The Potency in the assay on MKL-1 was 11.8 µM (active); in the assay with MKL-2, 7.43 µM (active); in the assay on WaGa, 8.33 µM (active).
On to `NN=C(N)N`, for which the Potency result in the assay with MCC-13, with MCC-26, in the assay on MKL-1, with MKL-2, in the assay with UISO and in the assay with WaGa was “inactive” each time. Moreover, the Potency entry in the assay with C33A, in the assay with CAOV3 and in the assay with CASKI was “inactive” each time.
